Experimental findings from PubChem BioAssay (Tox21) are described below.

Structures are written as SMILES. “And” between values parts separate entries of the source, which are not always exact repeats. Identical values can stand only once. Inconclusive results are not listed. Where a call stands in place of a potency, no number is given. The source made the active and inactive calls. Calls come from the whole dose curve; as a rule, active = well fitted curve in the direction sought with a large enough effect in the repeat runs; inconclusive = weak or mixed curves; inactive = no such curve, though single readings can be large; an effect the other way counts as inactive or inconclusive.

The target in assay [1] is Luciferin 4-monooxygenase (Photinus pyralis) (UniProt P08659). Description: qHTS assay to identify small molecule inhibitors of firefly luciferase (AID 1224835). Note: nearly all actives have a fitted effect of over 25% in size. Note: potency is the fitted concentration of half-maximal effect. Summed up: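 Biochemical qHTS: compounds run as interplate titrations against purified firefly enzyme, with D-luciferin and ATP each at its KM concentration. Light output recorded by CCD imaging.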
Chain of Luciferin 4-monooxygenase (Photinus pyralis) (P08659 whole entry, looked up): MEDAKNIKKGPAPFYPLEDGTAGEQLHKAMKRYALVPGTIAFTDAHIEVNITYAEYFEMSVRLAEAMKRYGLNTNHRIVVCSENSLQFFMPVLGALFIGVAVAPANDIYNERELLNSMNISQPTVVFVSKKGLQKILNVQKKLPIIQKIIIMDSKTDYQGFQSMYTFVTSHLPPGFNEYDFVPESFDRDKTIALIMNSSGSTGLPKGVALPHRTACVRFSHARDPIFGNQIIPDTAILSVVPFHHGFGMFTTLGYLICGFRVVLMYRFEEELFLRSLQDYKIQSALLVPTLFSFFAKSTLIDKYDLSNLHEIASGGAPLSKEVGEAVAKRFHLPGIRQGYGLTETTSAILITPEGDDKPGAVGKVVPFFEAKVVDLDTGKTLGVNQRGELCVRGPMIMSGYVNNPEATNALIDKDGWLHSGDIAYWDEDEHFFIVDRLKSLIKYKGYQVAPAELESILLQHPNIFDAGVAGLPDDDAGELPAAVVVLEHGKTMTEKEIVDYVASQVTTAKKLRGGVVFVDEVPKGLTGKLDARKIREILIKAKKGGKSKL
On the technique in general: In qHTS, concentration-response curves come from the screen itself.

A short description of assay [2]: qHTS assay to identify small molecule agonists of the constitutive androstane receptor (CAR) signaling pathway - cell viability counter screen (AID 1224836). Note: nearly all actives have a fitted effect of over 45% in size. Note: potency is the fitted concentration of half-maximal effect. The essentials: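 Compound titrations (15 concentrations) went onto HepG2-CYP2B6-hCAR cells 4 h after seeding, alongside PK11195 at a final 0.75 uM; a 23 h, 37 C/5% CO2 incubation preceded CellTiter-Fluor viability measurement.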

The nature of assay [3]: qHTS assay to identify small molecule antagonists of the estrogen related receptor (ERR) signaling pathway from Tox21 library - cell viability counter screen (AID 1224834). Note: nearly all actives have a fitted effect of over 30% in size. The essentials:
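After 17.5 h of compound exposure at 37 C, ERR cells are incubated with CellTiter-Fluor for 30 min and fluorescence intensity serves as the viability measure.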

`CC(=O)[O][Hg][c]1ccccc1`: the Potency is 1.25 µM (active) and 3.99 µM (active) and 2.75 µM (active) in assay [1]; 2.41 µM (active) and 4.33 µM (active) and 5.96 µM (active) in assay [2].

Consider `CCCCCCCCCCCCOS(=O)(=O)O`, for which the Potency result in assay [2] is “inactive”.

For the molecule `Cc1cc(Cl)ccc1OCC(=O)O`, the Potency result in assay [1] and in assay [2] was “inactive” each time.

Turning to `Nc1ccc(-c2ccc(N)c(Cl)c2)cc1Cl`, in assay [1], the Potency is 35.8 µM (active) and 33.2 µM (active) and 12.6 µM (active). Moreover, in assay [2], the Potency entry was “inactive”.

On to `Nc1ccccc1`, for which the Potency entry in assay [3] and in assay [2] was “inactive” throughout.

Turning to `COP(=O)(OC)OC=C(Cl)Cl`, the Potency entry in assay [1] and in assay [2] was “inactive” each time.

Consider `CCCCCCCCCCCCCC[P+](CCCCCC)(CCCCCC)CCCCCC`, for which the Potency result in assay [1] was “inactive”. Moreover, in assay [2], the Potency was 7.73 µM (active) and 9.77 µM (active).

On to `CCCn1cc[n+](C)c1`, for which the Potency result in assay [1] and in assay [2] was “inactive” throughout.

With `N#CS`, the Potency result in assay [3] and in assay [2] was “inactive” throughout.

For `O=S(=O)(O)O`, the Potency entry in assay [2] is “inactive”.

As for `O=C(O)CC(O)(CC(=O)O)C(=O)O`, the Potency entry in assay [1] and in assay [2] was “inactive” in each case.

Consider `CC(=O)O`, for which the Potency result in assay [2] was “inactive”.

With `O=C(O)C(Cl)Cl`, the Potency entry in assay [1] and in assay [2] was “inactive” throughout.

For `CN(C)[C@@H]1C(=O)C(C(N)=O)=C(O)[C@@]2(O)C(=O)C3=C(O)c4c(O)cccc4[C@@](C)(O)[C@H]3[C@H](O)[C@@H]12`, the Potency entry in assay [3], in assay [1] and in assay [2] was “inactive” each time.
